We go through 5 compounds from ChEMBL document CHEMBL2218924, “A broad activity screen in support of a chemogenomic map for kinase signalling research and drug discovery” (Biochem J, 2013).

Assay [1] addresses T1, Dual specificity tyrosine-phosphorylation-regulated kinase 2 (Homo sapiens) (UniProt Q92630).
T1 sequence (whole entry): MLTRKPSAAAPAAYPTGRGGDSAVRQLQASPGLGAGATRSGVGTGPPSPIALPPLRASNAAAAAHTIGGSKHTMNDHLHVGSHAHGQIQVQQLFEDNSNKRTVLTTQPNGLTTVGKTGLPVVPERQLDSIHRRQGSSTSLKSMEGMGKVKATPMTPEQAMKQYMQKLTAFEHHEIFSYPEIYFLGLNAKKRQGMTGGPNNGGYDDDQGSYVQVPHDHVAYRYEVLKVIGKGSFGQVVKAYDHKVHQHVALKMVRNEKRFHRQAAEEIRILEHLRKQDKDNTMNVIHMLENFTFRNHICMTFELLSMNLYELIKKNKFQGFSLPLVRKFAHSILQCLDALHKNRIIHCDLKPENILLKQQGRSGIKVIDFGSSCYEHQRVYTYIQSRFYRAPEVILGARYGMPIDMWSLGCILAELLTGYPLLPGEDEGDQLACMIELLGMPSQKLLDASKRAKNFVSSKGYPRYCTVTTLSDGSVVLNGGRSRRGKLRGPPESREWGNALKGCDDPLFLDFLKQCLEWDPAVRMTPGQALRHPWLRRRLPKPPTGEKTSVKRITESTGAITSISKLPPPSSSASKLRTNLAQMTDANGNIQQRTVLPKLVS
The settings on record: at 1 µM.

For assay [2], the target named is T1, Dual specificity tyrosine-phosphorylation-regulated kinase 2 (Homo sapiens). As to conditions: at 10 µM.
In assay [3] the target is T2, Ephrin type-A receptor 1 (Homo sapiens) (UniProt P21709).
T2 sequence (whole entry): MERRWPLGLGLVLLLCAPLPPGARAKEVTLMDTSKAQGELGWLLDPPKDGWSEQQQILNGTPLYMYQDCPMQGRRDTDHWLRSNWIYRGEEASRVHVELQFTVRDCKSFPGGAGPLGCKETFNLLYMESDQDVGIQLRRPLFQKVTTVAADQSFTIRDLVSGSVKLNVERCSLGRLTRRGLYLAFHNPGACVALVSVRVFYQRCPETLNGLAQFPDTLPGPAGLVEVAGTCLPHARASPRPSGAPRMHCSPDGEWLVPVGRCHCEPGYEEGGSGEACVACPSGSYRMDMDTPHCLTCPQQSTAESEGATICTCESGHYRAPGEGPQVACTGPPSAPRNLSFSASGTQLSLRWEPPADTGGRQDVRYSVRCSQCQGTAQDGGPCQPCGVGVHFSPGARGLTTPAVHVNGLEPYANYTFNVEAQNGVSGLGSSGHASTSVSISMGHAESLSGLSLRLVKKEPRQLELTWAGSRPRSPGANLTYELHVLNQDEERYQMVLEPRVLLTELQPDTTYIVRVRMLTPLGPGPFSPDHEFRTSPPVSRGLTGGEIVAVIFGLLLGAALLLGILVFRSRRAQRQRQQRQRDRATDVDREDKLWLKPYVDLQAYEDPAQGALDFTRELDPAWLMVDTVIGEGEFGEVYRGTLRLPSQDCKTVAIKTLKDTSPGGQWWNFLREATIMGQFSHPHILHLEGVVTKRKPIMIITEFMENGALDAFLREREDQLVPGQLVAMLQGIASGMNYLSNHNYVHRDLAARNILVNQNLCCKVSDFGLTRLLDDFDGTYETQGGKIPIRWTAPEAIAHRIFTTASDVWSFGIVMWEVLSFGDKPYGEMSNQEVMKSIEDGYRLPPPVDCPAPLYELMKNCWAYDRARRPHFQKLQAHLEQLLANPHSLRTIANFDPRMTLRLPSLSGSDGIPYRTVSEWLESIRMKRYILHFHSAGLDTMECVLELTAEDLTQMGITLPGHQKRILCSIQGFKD
The settings on record: at 1 µM.

Assay [4] has as its target T2, Ephrin type-A receptor 1 (Homo sapiens). The settings on record: at 10 µM.
Assay [5] addresses Ephrin type-A receptor 2 (Homo sapiens) (UniProt P29317). The settings on record: at 1 µM.
The target is the same in assay [6]. The settings on record: at 10 µM.
The target in assay [7] is T3, Ephrin type-A receptor 3 (Homo sapiens) (UniProt P29320).
T3 sequence (whole entry): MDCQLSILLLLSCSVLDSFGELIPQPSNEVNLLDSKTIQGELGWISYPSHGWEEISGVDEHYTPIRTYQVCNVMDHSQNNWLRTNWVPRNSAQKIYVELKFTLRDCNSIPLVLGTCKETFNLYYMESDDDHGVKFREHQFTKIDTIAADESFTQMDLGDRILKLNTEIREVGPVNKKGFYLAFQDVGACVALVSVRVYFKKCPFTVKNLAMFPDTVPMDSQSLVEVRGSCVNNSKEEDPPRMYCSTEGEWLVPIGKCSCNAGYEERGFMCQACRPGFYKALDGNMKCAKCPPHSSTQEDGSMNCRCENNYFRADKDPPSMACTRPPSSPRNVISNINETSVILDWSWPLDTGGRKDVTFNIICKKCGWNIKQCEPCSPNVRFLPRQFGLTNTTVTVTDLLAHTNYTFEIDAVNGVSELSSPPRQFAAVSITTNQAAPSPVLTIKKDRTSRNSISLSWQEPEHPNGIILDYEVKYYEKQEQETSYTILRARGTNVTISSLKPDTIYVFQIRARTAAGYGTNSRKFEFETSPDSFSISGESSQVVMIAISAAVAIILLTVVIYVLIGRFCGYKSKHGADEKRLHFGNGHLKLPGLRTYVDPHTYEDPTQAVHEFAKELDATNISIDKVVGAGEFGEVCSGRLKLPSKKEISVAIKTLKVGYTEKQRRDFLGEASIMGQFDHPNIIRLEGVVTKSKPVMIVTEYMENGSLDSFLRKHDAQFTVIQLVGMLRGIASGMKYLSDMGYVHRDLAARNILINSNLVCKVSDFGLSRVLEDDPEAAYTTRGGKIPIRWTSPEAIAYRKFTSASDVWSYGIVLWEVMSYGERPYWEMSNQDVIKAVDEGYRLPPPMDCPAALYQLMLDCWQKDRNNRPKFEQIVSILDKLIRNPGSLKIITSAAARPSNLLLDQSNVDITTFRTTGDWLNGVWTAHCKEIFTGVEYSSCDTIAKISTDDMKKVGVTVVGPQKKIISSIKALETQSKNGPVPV
The settings on record: at 1 µM.

Assay [8] concerns the target T3, Ephrin type-A receptor 3 (Homo sapiens). The settings on record: at 10 µM.
Assay [9] has as its target Ephrin type-A receptor 7 (Homo sapiens) (UniProt Q15375). As to conditions: at 1 µM.
The target is the same in assay [10]. The settings on record: at 10 µM.
The target of assay [11] is T4, Ephrin type-A receptor 8 (Homo sapiens) (UniProt P29322).
T4 sequence (whole entry): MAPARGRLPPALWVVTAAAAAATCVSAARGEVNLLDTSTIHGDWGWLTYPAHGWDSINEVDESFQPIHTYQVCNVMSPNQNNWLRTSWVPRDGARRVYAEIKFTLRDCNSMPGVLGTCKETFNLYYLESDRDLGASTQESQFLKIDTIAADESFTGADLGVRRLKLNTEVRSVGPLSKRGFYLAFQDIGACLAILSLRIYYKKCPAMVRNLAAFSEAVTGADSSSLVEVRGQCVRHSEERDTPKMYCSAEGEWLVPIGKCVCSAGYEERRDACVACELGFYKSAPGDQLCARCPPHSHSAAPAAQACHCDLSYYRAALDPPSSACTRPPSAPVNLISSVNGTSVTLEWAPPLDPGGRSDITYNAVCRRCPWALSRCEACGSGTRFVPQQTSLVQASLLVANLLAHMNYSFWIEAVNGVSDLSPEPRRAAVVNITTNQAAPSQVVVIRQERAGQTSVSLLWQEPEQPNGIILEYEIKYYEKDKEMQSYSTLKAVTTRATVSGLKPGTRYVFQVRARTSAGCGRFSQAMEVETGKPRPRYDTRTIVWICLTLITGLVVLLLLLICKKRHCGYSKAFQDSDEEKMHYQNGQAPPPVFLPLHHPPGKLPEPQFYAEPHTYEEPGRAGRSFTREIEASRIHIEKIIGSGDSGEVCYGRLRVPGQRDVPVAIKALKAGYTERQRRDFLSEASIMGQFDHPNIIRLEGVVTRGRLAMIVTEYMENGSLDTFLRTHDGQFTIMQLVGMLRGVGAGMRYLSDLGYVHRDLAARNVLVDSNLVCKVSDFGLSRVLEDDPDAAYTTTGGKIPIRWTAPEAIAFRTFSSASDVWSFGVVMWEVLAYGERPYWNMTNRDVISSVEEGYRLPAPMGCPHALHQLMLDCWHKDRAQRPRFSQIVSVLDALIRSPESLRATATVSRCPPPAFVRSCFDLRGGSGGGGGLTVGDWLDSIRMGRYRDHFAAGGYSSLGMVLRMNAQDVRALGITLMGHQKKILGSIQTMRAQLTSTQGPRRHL
As to conditions: at 1 µM.

Assay [12] concerns the target T4, Ephrin type-A receptor 8 (Homo sapiens). The settings on record: at 10 µM.
The target of assay [13] is T5, Ephrin type-B receptor 1 (Homo sapiens) (UniProt P54762).
T5 sequence (whole entry): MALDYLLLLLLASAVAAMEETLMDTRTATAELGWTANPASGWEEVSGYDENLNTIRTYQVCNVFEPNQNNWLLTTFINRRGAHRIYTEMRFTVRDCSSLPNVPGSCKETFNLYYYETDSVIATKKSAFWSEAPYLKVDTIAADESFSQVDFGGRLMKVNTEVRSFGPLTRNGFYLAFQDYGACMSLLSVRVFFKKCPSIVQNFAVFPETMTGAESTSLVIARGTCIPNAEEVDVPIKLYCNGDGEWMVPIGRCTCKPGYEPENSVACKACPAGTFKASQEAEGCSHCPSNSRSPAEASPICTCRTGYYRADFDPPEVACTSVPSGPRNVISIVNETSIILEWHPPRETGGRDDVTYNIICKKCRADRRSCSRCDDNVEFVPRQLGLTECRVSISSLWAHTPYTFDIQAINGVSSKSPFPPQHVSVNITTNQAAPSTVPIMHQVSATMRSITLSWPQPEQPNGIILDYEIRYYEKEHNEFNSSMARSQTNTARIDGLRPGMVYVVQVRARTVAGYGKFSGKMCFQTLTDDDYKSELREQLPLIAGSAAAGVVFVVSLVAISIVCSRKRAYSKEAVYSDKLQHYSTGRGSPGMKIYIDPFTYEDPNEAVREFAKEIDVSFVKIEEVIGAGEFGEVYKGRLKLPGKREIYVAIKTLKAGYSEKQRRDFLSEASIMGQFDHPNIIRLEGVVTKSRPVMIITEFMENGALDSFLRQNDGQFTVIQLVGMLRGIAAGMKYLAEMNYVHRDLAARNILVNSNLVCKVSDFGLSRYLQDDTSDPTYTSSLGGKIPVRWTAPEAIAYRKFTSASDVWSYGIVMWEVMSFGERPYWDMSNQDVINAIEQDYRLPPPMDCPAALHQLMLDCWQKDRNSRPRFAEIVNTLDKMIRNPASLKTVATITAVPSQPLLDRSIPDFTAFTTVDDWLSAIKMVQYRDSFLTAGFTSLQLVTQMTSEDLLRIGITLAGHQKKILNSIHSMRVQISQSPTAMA
The settings on record: at 1 µM.

In assay [14] the target is Ephrin type-A receptor 5 (Homo sapiens) (UniProt P54756). As to conditions: at 10 µM.
Ephrin type-A receptor 5 (Homo sapiens), sequence (P54756 whole entry): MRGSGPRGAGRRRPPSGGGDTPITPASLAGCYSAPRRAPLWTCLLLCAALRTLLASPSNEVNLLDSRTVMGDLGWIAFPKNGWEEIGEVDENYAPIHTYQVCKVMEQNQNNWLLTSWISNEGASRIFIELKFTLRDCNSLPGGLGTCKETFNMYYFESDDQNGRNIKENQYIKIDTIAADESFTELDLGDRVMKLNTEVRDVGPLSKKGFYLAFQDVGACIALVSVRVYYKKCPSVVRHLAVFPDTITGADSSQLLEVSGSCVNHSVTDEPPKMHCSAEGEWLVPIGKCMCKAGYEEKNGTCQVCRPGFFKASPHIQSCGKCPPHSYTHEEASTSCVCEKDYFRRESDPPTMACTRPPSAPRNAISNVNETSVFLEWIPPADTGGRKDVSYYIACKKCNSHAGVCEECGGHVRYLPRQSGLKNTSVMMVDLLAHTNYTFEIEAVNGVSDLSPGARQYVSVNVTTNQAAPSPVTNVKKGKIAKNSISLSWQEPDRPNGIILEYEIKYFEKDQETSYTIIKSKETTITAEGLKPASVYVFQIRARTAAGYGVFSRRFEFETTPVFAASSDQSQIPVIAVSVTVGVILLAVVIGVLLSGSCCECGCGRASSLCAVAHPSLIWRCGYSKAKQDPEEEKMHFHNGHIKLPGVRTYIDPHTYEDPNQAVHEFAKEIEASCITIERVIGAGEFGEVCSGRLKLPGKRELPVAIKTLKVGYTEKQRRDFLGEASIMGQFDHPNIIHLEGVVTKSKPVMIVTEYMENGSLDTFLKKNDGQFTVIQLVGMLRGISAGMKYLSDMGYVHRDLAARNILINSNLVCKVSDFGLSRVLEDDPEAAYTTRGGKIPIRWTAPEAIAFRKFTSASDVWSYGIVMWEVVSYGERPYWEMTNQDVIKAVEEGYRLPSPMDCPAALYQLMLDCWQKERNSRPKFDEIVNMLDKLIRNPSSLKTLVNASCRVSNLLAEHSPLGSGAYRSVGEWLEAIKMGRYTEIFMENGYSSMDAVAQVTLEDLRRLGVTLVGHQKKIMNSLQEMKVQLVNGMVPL
The target in assay [15] is T6, Serine/threonine-protein kinase 17A (Homo sapiens) (UniProt Q9UEE5).
T6 sequence (whole entry): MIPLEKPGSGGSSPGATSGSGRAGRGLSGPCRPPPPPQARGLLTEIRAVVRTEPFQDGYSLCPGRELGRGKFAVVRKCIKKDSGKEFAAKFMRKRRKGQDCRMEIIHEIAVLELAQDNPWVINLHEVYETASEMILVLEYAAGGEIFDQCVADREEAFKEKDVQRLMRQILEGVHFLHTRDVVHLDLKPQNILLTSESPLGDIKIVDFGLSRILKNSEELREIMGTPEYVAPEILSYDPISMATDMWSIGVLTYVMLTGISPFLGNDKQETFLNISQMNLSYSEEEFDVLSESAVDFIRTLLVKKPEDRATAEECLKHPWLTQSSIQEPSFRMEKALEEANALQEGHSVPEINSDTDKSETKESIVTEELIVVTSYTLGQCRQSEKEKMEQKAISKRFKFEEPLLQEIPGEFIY
The settings on record: at 10 µM.

The target in assay [16] is Ephrin type-A receptor 5 (Homo sapiens) (UniProt P54756). The settings on record: at 1 µM.
Assay [17] deals with Ephrin type-A receptor 4 (Homo sapiens) (UniProt P54764). As to conditions: at 1 µM.
Ephrin type-A receptor 4 (Homo sapiens), sequence (P54764 whole entry): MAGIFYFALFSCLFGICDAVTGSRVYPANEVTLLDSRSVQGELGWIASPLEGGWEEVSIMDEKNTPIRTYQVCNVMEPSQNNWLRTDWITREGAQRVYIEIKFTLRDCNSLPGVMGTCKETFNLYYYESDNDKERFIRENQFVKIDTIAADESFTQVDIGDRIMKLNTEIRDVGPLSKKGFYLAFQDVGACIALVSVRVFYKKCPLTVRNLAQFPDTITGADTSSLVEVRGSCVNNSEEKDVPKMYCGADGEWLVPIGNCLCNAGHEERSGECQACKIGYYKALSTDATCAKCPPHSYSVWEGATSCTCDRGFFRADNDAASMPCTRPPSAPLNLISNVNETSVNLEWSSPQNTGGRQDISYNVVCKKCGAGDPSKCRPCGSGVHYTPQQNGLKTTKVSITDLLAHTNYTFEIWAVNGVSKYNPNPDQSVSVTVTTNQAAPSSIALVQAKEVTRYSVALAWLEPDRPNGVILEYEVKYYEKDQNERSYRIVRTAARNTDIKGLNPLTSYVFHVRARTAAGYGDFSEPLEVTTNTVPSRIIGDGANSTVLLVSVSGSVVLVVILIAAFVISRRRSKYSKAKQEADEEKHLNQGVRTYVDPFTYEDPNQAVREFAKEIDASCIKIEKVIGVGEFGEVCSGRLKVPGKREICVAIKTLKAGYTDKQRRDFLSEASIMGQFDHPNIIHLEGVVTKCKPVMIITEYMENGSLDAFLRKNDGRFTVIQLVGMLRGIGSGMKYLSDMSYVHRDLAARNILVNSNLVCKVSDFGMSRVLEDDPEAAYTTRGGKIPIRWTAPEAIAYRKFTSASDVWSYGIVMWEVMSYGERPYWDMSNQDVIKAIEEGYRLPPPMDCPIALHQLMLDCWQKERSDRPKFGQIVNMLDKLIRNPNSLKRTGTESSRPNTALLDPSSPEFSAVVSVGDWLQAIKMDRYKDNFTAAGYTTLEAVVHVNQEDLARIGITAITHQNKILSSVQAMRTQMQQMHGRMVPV

Ephrin type-A receptor 2 (Homo sapiens), sequence (P29317 whole entry): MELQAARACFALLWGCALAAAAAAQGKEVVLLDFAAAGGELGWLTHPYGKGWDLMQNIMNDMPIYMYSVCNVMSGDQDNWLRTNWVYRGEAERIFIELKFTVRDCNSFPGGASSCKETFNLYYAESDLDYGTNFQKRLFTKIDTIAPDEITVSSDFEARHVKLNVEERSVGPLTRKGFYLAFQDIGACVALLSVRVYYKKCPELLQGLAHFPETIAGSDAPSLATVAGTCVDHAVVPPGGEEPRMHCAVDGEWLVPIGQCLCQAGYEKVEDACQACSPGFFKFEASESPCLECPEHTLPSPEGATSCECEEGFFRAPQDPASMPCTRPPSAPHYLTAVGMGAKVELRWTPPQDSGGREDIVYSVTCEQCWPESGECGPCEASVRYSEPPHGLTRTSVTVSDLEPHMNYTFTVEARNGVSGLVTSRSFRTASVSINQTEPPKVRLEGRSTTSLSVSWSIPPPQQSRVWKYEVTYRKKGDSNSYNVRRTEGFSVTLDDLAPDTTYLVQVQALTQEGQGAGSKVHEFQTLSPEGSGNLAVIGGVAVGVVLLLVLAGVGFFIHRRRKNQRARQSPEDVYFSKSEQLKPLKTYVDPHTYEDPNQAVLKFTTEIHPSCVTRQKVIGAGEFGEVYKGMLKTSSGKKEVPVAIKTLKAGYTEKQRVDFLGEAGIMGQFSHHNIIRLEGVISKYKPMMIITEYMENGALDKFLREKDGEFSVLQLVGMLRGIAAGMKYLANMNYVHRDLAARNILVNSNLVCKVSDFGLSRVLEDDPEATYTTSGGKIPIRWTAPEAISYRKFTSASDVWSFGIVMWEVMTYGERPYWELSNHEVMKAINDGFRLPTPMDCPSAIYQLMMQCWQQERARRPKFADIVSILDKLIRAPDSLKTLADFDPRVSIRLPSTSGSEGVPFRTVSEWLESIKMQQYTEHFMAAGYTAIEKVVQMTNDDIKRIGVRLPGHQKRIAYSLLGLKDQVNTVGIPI
Ephrin type-A receptor 7 (Homo sapiens), sequence (Q15375 28-998 limits assumed): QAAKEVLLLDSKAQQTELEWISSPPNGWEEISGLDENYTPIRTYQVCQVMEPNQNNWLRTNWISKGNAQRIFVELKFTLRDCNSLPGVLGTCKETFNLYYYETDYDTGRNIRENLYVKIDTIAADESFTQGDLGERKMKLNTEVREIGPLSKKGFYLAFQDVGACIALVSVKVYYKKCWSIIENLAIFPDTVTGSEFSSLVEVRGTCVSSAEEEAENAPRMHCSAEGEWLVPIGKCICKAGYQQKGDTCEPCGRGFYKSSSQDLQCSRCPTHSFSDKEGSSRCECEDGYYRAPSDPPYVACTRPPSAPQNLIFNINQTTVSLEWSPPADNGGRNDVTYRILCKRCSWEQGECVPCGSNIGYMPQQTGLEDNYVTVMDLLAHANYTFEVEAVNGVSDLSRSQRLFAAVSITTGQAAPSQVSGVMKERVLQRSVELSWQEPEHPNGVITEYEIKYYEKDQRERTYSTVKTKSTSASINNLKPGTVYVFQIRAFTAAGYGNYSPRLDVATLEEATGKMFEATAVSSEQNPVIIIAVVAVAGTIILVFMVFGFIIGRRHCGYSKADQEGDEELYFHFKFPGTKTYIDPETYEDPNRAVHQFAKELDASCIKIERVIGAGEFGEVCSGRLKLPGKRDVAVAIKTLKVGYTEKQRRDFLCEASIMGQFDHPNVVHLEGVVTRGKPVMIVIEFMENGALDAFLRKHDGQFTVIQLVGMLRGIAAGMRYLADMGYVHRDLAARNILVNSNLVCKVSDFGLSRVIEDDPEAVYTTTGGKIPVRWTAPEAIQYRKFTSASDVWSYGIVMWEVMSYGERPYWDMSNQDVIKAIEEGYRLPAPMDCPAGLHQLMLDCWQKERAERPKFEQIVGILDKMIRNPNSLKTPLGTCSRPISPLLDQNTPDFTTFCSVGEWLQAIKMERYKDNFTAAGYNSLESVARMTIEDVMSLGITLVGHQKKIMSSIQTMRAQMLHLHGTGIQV

Turning to `Cn1sc(=O)n(Cc2ccccc2)c1=O`, the residual activity (as a rule, the signal under treatment as a percentage of the control signal) in [1] is 96%; in [2], 82%; in assay [3], 96%; in assay [4], 93%; in assay [5] it was 93%; in assay [6], 92%. The residual activity in [7] worked out at 87%; in [8], 86%; in [9] it was 86%; in assay [10], 86%; in assay [11], 87%; in assay [12], 84%. The residual activity in assay [13] came out at 90%.
As to `CCOc1nc(NC(=O)Cc2cc(OC)ccc2OC)cc(N)c1C#N`, the residual activity in assay [14] came out at 74%.
With `O=S(=O)(c1cccc2cnccc12)N1CCCNCC1`, the residual activity in assay [3] came out at 100%.
In the case of `COc1ccc(Cl)cc1NC(=O)Nc1cc(C)nc2ccccc12`, the residual activity in assay [15] stood at 58%; in [3] it was 89%; in assay [4], 89%; in assay [16], 97%; in assay [14] it was 86%; in assay [9], 83%. The residual activity came out at 56% in [10] and 88% in [13].
Consider `CC(C)c1nn(-c2c(Cl)cccc2Cl)c2nc(Cc3ccc(OCCO)cc3)[nH]c(=O)c12`, for which the residual activity in assay [1] was 96%; in assay [2] it was 106%; in assay [3] it was 105%; in [4], 73%; in assay [5], 96%; in [6] it was 103%. The residual activity in [7] was determined as 94%; in assay [8], 85%; in assay [17], 121%; in [16], 106%; in [14] it was 106%; in [9], 97%. Besides, the residual activity in assay [10] was determined as 88%; in assay [11], 94%; in assay [12] it was 89%; in assay [13] it was 90%.
